Records with an inconclusive call do not appear. The source made the active and inactive calls. The call rests on the fitted dose curve; in most records, active means well fitted inhibition curve with a large enough effect; inconclusive means small, poorly fitted or top-dose-only effect; inactive means flat fitted curve, though single readings scatter.

Here are results for ten compounds from PubChem BioAssay (NCATS).
Potency means the concentration at half of the fitted maximal effect.

For the assay, the system named is AA1029. The assay is described as follows: qHTS profiling for inhibitors of Plasmodium falciparum proliferation (AID 504749). Further: nearly all actives have a fitted effect of over 60% in size.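 On activity, negative = inhibition: 0% = DMSO vehicle and full inhibition = artemisinin control.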 Conditions: P. falciparum in erythrocytes, SYBR Green DNA, 72 h; series mostly up to 28.7 µM; activity, negative = inhibition: at the top concentration. Put shortly:
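In a 72 h erythrocytic culture (37 C, humidified, 5% CO2) at 2.5% hematocrit and 0.3% starting parasitemia, compounds were tested; SYBR Green I in detergent lysis buffer stained parasite DNA overnight.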
On the technique in general: qHTS replaces the single test concentration by a dilution series.
For the compound `CO/N=C(/C(=O)N[C@@H]1C(=O)N2C(C(=O)O)=CCS[C@H]12)c1csc(N)n1`, the “activity, negative = inhibition” value is -3.08% (inactive).

As to `Cc1cc(CC(C)CC(C)(C)C)n(O)c(=O)c1` (stereo not given), the Potency is 3.16 µM (active).

For `CC1CCC(C(C)C)C(OC(=O)c2ccccc2O)C1` (stereo not given), the “activity, negative = inhibition” value is 3.76% (inactive).

For `CC(C)(CO)C(O)C(=O)NCCCC(=O)O` (stereo not given), the “activity, negative = inhibition” value is -72.7% (inactive).

Consider `CO[C@@H]1[C@@H](OC2OC(C)C(OC3CC(C)(O)C(OC(=O)CC(C)C)C(C)O3)C(N(C)C)C2O)[C@@H](CC=O)C[C@@H](C)C(=O)/C=C\C2O[C@H]2C[C@@H](C)OC(=O)C[C@H]1OC(C)=O` (stereo not given in full), for which the Potency is 5.01 µM (active).

For `CCC(=O)O[C@@H](OP(=O)(CCCCc1ccccc1)CC(=O)N1C[C@H](C2CCCCC2)C[C@H]1C(=O)O)C(C)C` (stereo not given in full), the “activity, negative = inhibition” value is -11.7% (inactive).

On to `CC(=O)O[C@@]12CO[C@@H]1C[C@H](O)[C@@]1(C)C(=O)[C@H](O)C3=C(C)[C@@H](OC(=O)C(O)[C@@H](NC(=O)OC(C)(C)C)c4ccccc4)C[C@@](O)([C@@H](OC(=O)c4ccccc4)[C@H]21)C3(C)C` (stereo not given in full), for which the Potency was 0.0447 µM (active).

For the compound `CC1(C)S[C@@H]2[C@H](NC(=O)COc3ccccc3)C(=O)N2[C@H]1C(=O)O`, the “activity, negative = inhibition” value is -3.12% (inactive).

In the case of `CCN1/C(=C/C=C/C=C/c2sc3ccccc3[n+]2CC)Sc2ccccc21`, the Potency is 3.98 µM (active).

On to `O=NCc1ccc([N+](=O)[O-])o1`, for which the “activity, negative = inhibition” value was -25.5% (inactive).
